Screening data: PubChem BioAssay, National Center for Advancing Translational Sciences (NCATS)
ATXN viability = reduces viability in counter-screen for ATXN expression inhibitors; AID 651635; S2 cells (HEK-293 line with an ATXN2-luciferase reporter) viability, CellTiter-Fluor protease fluorescence, 24 h; actives 0.49% (n = 400,000); Potency, µM (series often up to 56.7 µM), most hits filed as cytotoxic; further: potency means the concentration at half of the fitted maximal effect; nearly all actives have a fitted effect of over 40% in size
ATXN2 expr inh = inhibitors of ATXN2 expression; AID 1745845; HEK-293 ATXN2-luciferase reporter, luminescence, 24 h; actives 0.72% (n = 360,000); Potency, µM (top dose mostly 57 µM), for the others: at the highest dose activity change, negative = inhibition, usual class: inhibitors; further: potency means the concentration at half of the fitted maximal effect; on the % scale 0 is the no-effect control and ±100 the full control effect; nearly all actives have a fitted effect of over 55% in size
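ATXN2-luciferase reporter cells (luciferase flanked by upstream and downstream ATXN2 gene portions) were treated 24 h at 37 °C with compounds at up to 57 uM. SteadyGlo luminescence gave expression; GF-AFC fluorescence gave viability.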
MCF10A rereplic = DNA re-replication induction in MCF 10a cells; actives 2.9% (n = 350,000); MCF 10A DNA re-replication, Hoechst nuclear intensity, 48 h; Potency, µM (doses to about 46.1 µM), inactives show at the highest dose activity, positive = re-replication, hits mostly activators; further: potency means the concentration at half of the fitted maximal effect; % of control where 0% means no effect; nearly all actives have a fitted effect of over 50% in size
IL1B secr inh = inhibitors of inflammasome signaling (IL-1 beta secretion); THP-1 LPS/ATP IL-1B secretion, AlphaLISA, 16 h; active compounds read low; activity change, % at 57.5 µM; actives 4.7% (n = 360,000); AID 743279; in the data active means activity change below about -50%; inconclusive means mostly about -30% to -49%; further: on the % scale 0 is the no-effect control and ±100 the full control effect
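Secreted IL-1B measured by AlphaLISA bead assay after 16 h compound exposure of THP-1 cells; compounds (final up to 57.5 uM) added 1 h before LPS (250 ng/mL) and ATP (1.25 mM) stimulation; lower signal means less secretion.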
SW480 rerep = induces DNA re-replication in SW480 colon adenocarcinoma cells; actives 1.8% (n = 340,000); SW480 DNA re-replication, Hoechst DNA content imaging, 48 h; Potency, µM (doses to about 46.1 µM), for the others: at the highest dose re-replication activation, usual class: activators; AID 624297; further: potency means the concentration at half of the fitted maximal effect; % of control where 0% means no effect; nearly all actives have a fitted effect of over 55% in size
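Cells (250 per well) received 23 nL compound or DMSO by pin tool and were kept 48 hr at 37 C, 5% CO2. Nuclei were then stained with Hoechst for 40 min and scanned for DNA content.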
PINK1 modulator = changes PINK1 expression. PINK1 immunofluorescence, high-content cytometry, 24 h. AID 624263. actives 0.2% (n = 410,000). Potency, µM (titrated, usually from 76.6 µM), inactives show top-dose activation (PINK1 increase), actives largely listed as activators; active means well fitted activation curve with a large enough effect; inconclusive means small, poorly fitted or top-dose-only effect; cell line not stated here; further: potency means the concentration at half of the fitted maximal effect; % of control where 0% means no effect; nearly all actives have a fitted effect of over 65% in size
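A stable cell line was treated with compounds at 5 concentrations for 24 hours, with CCCP as control. PINK1 levels and mitochondrial localization were measured by immunofluorescence with mitochondrial, cell and nuclear markers after fixation, read by laser-scanning cytometry.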
* marks the source's active call; other numbers are inactive results; i = inactive; u = inconclusive; x = no result given; [ ] = dose if it differs, or a comment. Rows were chosen to be rich in hits. Some 7.1% of all compounds tested hit in one or more screens of this group. Unless noted, the call rests on the fitted dose curve; in most records, active means well fitted curve in the direction sought with a large enough effect; inconclusive means small, poorly fitted or top-dose-only effect, or another doubt; inactive means no such curve, though single readings can be large; an effect the other way counts as inactive or inconclusive.

SMILES	ATXN viability	ATXN2 expr inh	MCF10A rereplic	IL1B secr inh	SW480 rerep	PINK1 modulator
C/C(=N\NC(=O)c1ccc(O)cc1)c1ccc2c(c1)Nc1ccccc1S2	i	0%	u	-101*	0%	-3%
CNC(=S)NNC(=O)Cc1ccccc1	i	-3%	6%	-7	2%	-5%
O=C(Nc1nc(-c2ccccc2)ns1)c1cccs1	i	36%	-6%	-12	-3%	0%[38.3 µM]
Cc1ccc(Oc2nc3ccccn3c(=O)c2/C=C(\C#N)C(=O)Nc2c(C)n(C)n(-c3ccccc3)c2=O)cc1	i	27%	6%	-61*	-1%	5%
COc1cc(=O)n2c(c1C(=O)NCc1ccsc1)CCN(Cc1nc3ccccc3[nH]1)CC2	i	x	x	x	x	2%
C#CCOCCOCCOCCNc1nc(N2CCN(C(=O)CCCCCCCCCCNC(=O)[C@@H](CCSC)n3cc(CCO)nn3)CC2)nc(N2CCN(C(=O)CCCCCCCCCCNC(=O)[C@H]([C@@H](C)CC)n3cc(CCCCCN)nn3)CC2)n1	14µM*	28µM*	u	-72*	2%[9.22 µM]	-2%
Cc1ccc(-c2nnc(C3CCN(S(=O)(=O)c4ccc(C)c(C)c4)CC3)o2)cc1	x	x	x	x	x	2%
O=C(CCCNS(=O)(=O)c1cccc2nsnc12)NCCc1ccccc1	i	5%	0%	16	3%	0%
O=C(COc1cccc(Cl)c1)N1CCC(c2nc3ccccc3s2)CC1	u	-30%	x	x	x	2%
COc1ccc(S(=O)(=O)N(CCc2ccccc2)CC(=O)NCc2ccc(C)cc2)cc1	u	-22%	x	x	x	1%
COc1cccc(C(=O)N/N=C/c2ccc(OC)c(COc3ccccc3C(N)=O)c2)c1	i	-20%	u	0	16µM*	4%
Cc1nc2c3ccccc3nc(NNC(=O)CCC(=O)N3CCN(c4cc(Cl)ccc4C)CC3)n2n1	i	-23%	x	x	x	-3%
COc1cccc(N2C(=O)CSC23C(=O)N(CC(=O)Nc2cccc(Cl)c2)c2ccccc23)c1 (centres undefined)	i	2%	x	x	x	0%
O=c1cc(CNc2cc(C(F)(F)F)cc(C(F)(F)F)c2)nc2sccn12	i	-13%	u	-71*	-1%	4%
Cc1ccc2nc(/C(C#N)=C/c3cn[nH]c3-c3ccc(F)cc3)[nH]c2c1	i	u	13µM*	u	u	4%
COc1ccc(C(=O)Nc2cccc(/C=C/c3nc4ccccc4c(=O)[nH]3)c2)cc1	x	x	6.5µM*	-27	u	-1%
CNC(=O)[C@@H]1C[C@H](Sc2nc3ccccc3[nH]2)CN1Cc1ccccc1C(F)(F)F	i	x	x	x	x	1%
CNC(=S)N/N=C/c1ccc(-c2cc([N+](=O)[O-])ccc2Cl)o1	i	-32%	4%	-14	-5%	1%
CCOc1ccc(Br)cc1/C(C)=N\NC1=NCCN1	i	-37%	u	-80*	u	1%
CCOc1ccc(/C=C/c2nc(C#N)c(NCCCOC)o2)cc1	x	-15%	3.7µM*	-2	2.1µM*	4%
Cc1ccsc1CN(C(=O)COc1ccc(Br)cc1)C1CCS(=O)(=O)C1 (centres undefined)	x	x	x	x	x	-1%
CN(C)S(=O)(=O)c1ccc(C(=O)Nc2ccc(-n3nncc3-c3ccccc3)cc2)cc1	x	x	x	x	x	3%
Cc1ccc(C)c(N2CCN(C(=O)CCNC(=O)Cn3ccc4ccccc4c3=O)CC2)c1	i	-28%	-1%	-1	-5%	2%[38.3 µM]
COC1(OC)C(=N/O)/C(=N\O)CCC1O (centres undefined)	i	12%	16µM*	16	13%	2%[38.3 µM]
O=C(NCc1ccc(F)cc1)c1ccc2c(c1)nc1n2CCCCC1	x	x	x	x	x	1%
SMILES	ATXN viability	ATXN2 expr inh	MCF10A rereplic	IL1B secr inh	SW480 rerep	PINK1 modulator
Fc1ccc(C(CCNCc2ccccn2)c2ccc(Cl)cc2)cc1 (centres undefined)	i	-31%	u	-90*	4%	-3%
CC(C)CC(=O)OCc1cc(=O)n2nc(C3CCCCC3)sc2n1	i	7%	x	x	x	1%
CCc1ccccc1NC(=O)CCNS(=O)(=O)c1ccc2c(c1)CCCC(=O)N2	i	-1%	x	x	x	-1%
CCN(CC)CCN1C(=O)c2cccc3cc(N)cc(c23)C1=O	u	u	22%	-78*	u	-2%
COc1ccc(/C=C/CN2CCC(C(=O)NC(c3ccc(F)cc3)c3ccc4ccccc4n3)CC2)cc1 (centres undefined)	35µM*	u	x	u	x	-1%
CCN(CC)S(=O)(=O)c1ccc(N2CCOCC2)c(NC(=O)c2cc(C)cc(C)c2)c1	i	-13%	12%	-51*	9%	-2%
Cc1cc(C(=O)CSc2nnc(NCc3ccccc3)s2)c(C)n1C	u	-13%	u	6	u	5%
CC(C)CC(=O)NC1(C(F)(F)F)C(=O)Nc2c1c(=O)[nH]c(=O)n2-c1ccccc1 (centres undefined)	i	1%	x	x	x	-1%
CCOC(=O)c1sc(NNC(=O)c2ccc(C)cc2)nc1C	i	1%	26µM*	-5	-11%	0%
COc1ccc(NC(=O)CSc2nc3c(oc4ccccc43)c(=O)n2-c2ccc(C)c(C)c2)cc1	i	2%	x	x	x	2%
COc1cccc(C2C3CN(C)CC=C3C(C#N)=C(N)C2(C#N)C#N)c1OC (centres undefined)	i	-3%	3%	-19	2%	35µM*
O=C(CSc1nc(-c2ccccc2)nc2cc(=O)[nH]n12)Nc1ccccc1	i	8%	x	x	x	4%
Cc1c(C(=O)OC(C)C)sc(NC(=O)c2cnccn2)c1C(=O)OC(C)C	i	6%	-1%	55	-8%	8%
COc1cc(/C=C/C(=O)OCC(=O)N2CCC(C)CC2)ccc1O	i	-7%	17%	0	0%	-2%
CCN1CCN(c2ccc(S(=O)(=O)N3CCCCC3)cc2NC(=O)/C=C/c2ccc(F)cc2)CC1	i	-15%	23%	u	u	2%
Cc1cccc(Cc2c(C)nc3nc(SCC(=O)NCc4ccco4)nn3c2C)c1	i	2%	14%	7	-7%	9%
N#C/C(=C\c1ccncc1)c1ccccn1	i	17%	u	-100*	u	0%
COC(=O)C1CCN(Cc2ccc3c(c2)CN(C(=O)c2cc(-c4ccc(C)o4)[nH]n2)CCO3)CC1	i	x	x	x	x	1%
Cc1ccc2nc3c(cc(C(=O)NCCc4ccccc4)c(=N)n3CCCN3CCOCC3)c(=O)n2c1	x	-14%	4.6µM*	-12	4.6µM*	1%
COc1cccc2sc(NN)nc12	i	-20%	3%	-1	-2%	3%
O=C(OCCNc1nc(-c2ccccc2)nc2ccccc12)c1cccnc1	u	x	6%	2	-17%	-1%
